From ChEMBL document CHEMBL3988442, “University of Dundee, Small-Polar-MMV Screening Library” (2021)
Among all 48,000 compounds or so, about 13,000 (27%) showed an effect of 50% or more. The list shows a part of the results.

system: Wolbachia pipientis; assay: Anti-Wolbachia Cell-Based Screen; format: functional; design: scale not given: in the data most compounds retested in dose-response had high values; settings: 5 µM

Structure (SMILES) | Percent Effect
CC(C)(C)NC(=O)Cn1c(=O)n(Cc2ccco2)c2ncccc21 | 95.67%
CS(=O)(=O)NC[C@]12COC[C@H]1CN(Cc1ccc3c(c1)OCO3)C2.O=C(O)C(F)(F)F | 100.7%
Cc1nc(C2CCN(C(=O)c3cnc(N(C)C)nc3)CC2)c2sccn12 | 121.8%
COc1cc(CN(C)C(=O)NCc2cccnc2OC)ccc1SC | -20.02%
COc1ccc(OCc2cc(C(=O)N3CCC(O)CC3)n[nH]2)c(Cl)c1 | 8.523%
Cc1nc(NC(=O)CCN2C(=O)c3ccccc3NC2C(C)C)sc1C (centres undefined) | 126.1%
CSc1sc(NC(=O)Cc2c(C)nc(C)[nH]c2=O)nc1C | -3.918%
CSc1nccn1-c1cccc(C(=O)NCCC(=O)NC(C)C)c1 | 87.94%
Fc1cnc(N2CCCn3cnc(COc4cccnc4)c3C2)nc1.O=C(O)C(F)(F)F | 88.73%
Cc1oc(-c2ccco2)nc1CC(=O)NCC(C)(C)N(C)C | -56.87%
O=C(CN1CCOC(c2ccc(Cl)s2)C1)NCc1ccco1 (centres undefined) | 16.69%
CC(C)CN1CCN(C(=O)NCc2cccnc2-n2cccn2)CC1 | 4.797%
CCc1nc(CN(C)C2CCN(CCn3cccn3)C2)no1 (centres undefined) | 113.6%
O=C(NCC1CCOC1)N1CCN(Cc2ccc3c(c2)CCO3)CC1 (centres undefined) | -2.282%
Cc1ccc2c(c1)c(CNC(=O)C1CCN(CC(N)=O)CC1)nn2C | 11.07%
Cc1nccc(CNS(=O)(=O)N(C)Cc2ccc(Cl)cc2)n1 | -3.155%
COCCN(C(=O)c1ccc(OC)cc1)c1ccc(C#N)cc1 | 3.07%
Cc1ccc(C)c(-n2ncc(C(=O)NCC3COC(C)(C)O3)c2N)c1 (centres undefined) | 185.5%
O=C(NCC(O)c1ccc(F)c(F)c1)c1cccnc1OCC(F)(F)F (centres undefined) | 8.161%
CCCc1nc(CN2CCN(CC(O)c3ccccc3)CC2)no1 (centres undefined) | -2.88%
O=C(CO)N1CCOC2(CCCN(c3ncc(F)cn3)C2)C1.O=C(O)C(F)(F)F (centres undefined) | 5.697%
CCc1nnc2n1CCN(C(=O)c1ccc(-c3ccco3)nc1C)C2 | -7.114%
CCCS(=O)(=O)N1CCC2(CCCN(Cc3cccc(F)c3F)C2=O)C1 (centres undefined) | -35.96%
CC(O)CNC(=O)NCc1cccnc1OC1CCCC1 (centres undefined) | 3.42%
COCc1nc(CN2CCOC(CN(C)c3cccnn3)C2)cs1 (centres undefined) | 6.806%
NC(=O)N1C[C@@H]2CN(C(=O)c3ccco3)C[C@@H]2C1 | -28.89%

Structure (SMILES) | Percent Effect
CN1CCC(N(Cc2ccccc2)C(=O)c2nccn3ccnc23)CC1 | 3.341%
Cc1cc(F)c(S(=O)(=O)NCCCN2CCC(O)CC2)cc1F | 7.324%
COC[C@@H]1CCC[C@@]12CN(C(=O)C1CCOCC1)CCO2 | 108.7%
O=C(c1cscn1)N1CCC2(CCN(Cc3nccs3)CC2)CC1 | -43.87%
CN(C)C(=O)NCC1CC2(CO1)CN(c1nncs1)C2 (centres undefined) | 109.2%
CSc1ncc(C(=O)NCc2cc3n(n2)CCCN(CC(C)C)C3)cn1 | 10.82%
c1cnc(N2CCCC(c3cncc(-n4ccnc4)n3)C2)nc1 (centres undefined) | 115.9%
O=C(c1ccc(F)cc1F)N1C[C@H]2CC[C@@H]1CN(Cc1ccccc1)C2 | -4.594%
Cc1ccc(C(=O)CN2C(=O)c3ccccc3CS2(=O)=O)c(C)c1 | -19.51%
O=C(O)C(F)(F)F.O=C(c1cnccn1)N1CCO[C@H]2[C@H](OCc3cccnc3)CC[C@@H]21 | -4.658%
Cc1nc(CN2C[C@@H]3CN(C(=O)NC(C)C)C[C@@H]3C2=O)cs1.O=C(O)C(F)(F)F | 4.242%
NC(=O)CCSCc1ccc(Br)c(F)c1 | -4.384%
Cc1cc(C(=O)NCc2cc(C)oc2C)no1 | 107.3%
CN(c1cccc2ccccc12)S(=O)(=O)c1cc(C(=O)O)cs1 | -12.64%
Cc1ccsc1CNc1ccccc1C(=O)N1CCNC(=O)C1 | 4.147%
COCCC1COC2(CCN(C(=O)CC3CCCC3)CC2)C1 (centres undefined) | -6.475%
CC(C)[C@@H]1CN(C(=O)c2ccc3c(c2)CCCO3)C[C@H]1NS(C)(=O)=O | 0.04909%
Fc1ccc(-c2cnc(CNC3CCc4ncnn4C3)o2)cc1 (centres undefined) | 7.148%
O=C(O)CC(O)(CC(=O)O)C(=O)O.c1ccc([C@@H]2CN(Cc3cccnc3)C[C@H]2c2cc[nH]n2)cc1 | 104%
Cc1nnc2n1CCN(Cc1csc(Cc3ccccc3)n1)C2 | -6.731%
NC(=O)c1cccc(CC2CCN(C(=O)CCCN3CCOCC3)C2)c1 (centres undefined) | -2.023%
CCOCc1nn(CC2CC2)c2c1CN(C(=O)c1ccno1)CC2 | 13.02%
COc1ccccc1CC1CCCN(CC(=O)NC2CC2)C1 (centres undefined) | 10.43%
Cc1nc(-c2cccc(N3CCC(N[C@@H]4CCOC4)CC3)c2)cs1 | 61.49%
CCCNC(=O)COc1ccc(C)cn1 | 4.173%
CC(C)Cn1cncc1CNC1CCSCC1 | 2.151%

Structure (SMILES) | Percent Effect
Cn1c(CN2CCCC(Cn3cc(CCO)nn3)C2)cc2ccccc21 (centres undefined) | -3.517%
Cn1c(C(=O)N2CCOCC2)nc2c1CCN(c1ncccn1)C2 | -2.522%
CC(C)n1nc(CN(C)C)c2c1CN(CC1CC1)CC2.O=C(O)C(F)(F)F.O=C(O)C(F)(F)F | -1.133%
CNC(=O)CCNC(=O)c1cccc(Cn2nc(C)cc2C)c1 | -10.69%
Cc1cc(NCc2cc3n(n2)CCCN(C(=O)N(C)C)C3)ncn1 | -7.228%
Cc1cc(CN(C)CCC(O)c2ccccc2)no1 (centres undefined) | 107.6%
CC(C)c1nc(C2CCCN(C(=O)c3ccc4c(c3)OCO4)C2)no1 (centres undefined) | 127.5%
CC(C)CCN1C[C@H]2C[C@H](C(=O)NCC(C)C)[C@@H](C1)O2.O=C(O)C(F)(F)F | 100.1%
COc1ccc(CCNC(=O)NCc2cccc(C(N)=O)c2)cc1OC | 9.819%
Cc1cc(C(=O)NCC(F)(F)F)c2c(C3CCCN3)noc2n1 (centres undefined) | 103.2%
c1csc(CCNc2nc(-c3ccncc3)nc3c2CCNCC3)c1 | -1.817%
Cc1ccc(N2CCCC3(CCN(C(=O)c4sccc4C)C3)C2)nn1 (centres undefined) | -21.87%
CC(C)c1nc(CN2CCCN(Cc3nnc(C4CC4)o3)CC2)no1 | 0.1522%
CN(C)CCN1CCCC12CCCN(Cc1ccco1)C2.O=C(O)C(F)(F)F.O=C(O)C(F)(F)F.O=C(O)C(F)(F)F (centres undefined) | -6.586%
CCc1ccc(NC(=O)CCN2CC(n3nc(C)cc3C)C2)cc1 | 87.75%
COc1cccc(-c2cc(NCCO)nc3[nH]ccc23)n1 | 17.98%
Cl.O[C@@H]1CN(Cc2ccc(F)cc2)CC[C@H]1NCc1ccccn1 | 97.86%
OC1(CN2CCC(Cc3ncccn3)CC2)CCOCC1 | 87.8%
CC1CCCN(CCCNC(=O)c2cn(C)nc2-c2cccnc2)C1 (centres undefined) | -7.015%
O=C(C1CC1)N1C[C@H]2CNC[C@@]2(C(=O)NCCCc2ccccc2)C1 | -23.56%
CC1CCCCN1S(=O)(=O)NCCN/C(O)=C1/N=CC=CC1=O (centres undefined) | -4.587%
CC(C)c1ccc(O)c(C(=O)NC2CCN(c3ncccn3)CC2)c1 | 6.653%
COc1ccccc1OCCNS(=O)(=O)N1CCOCC1 | 86%
CCc1ncc2c(n1)CN(CC(=O)NCCOc1ccccc1)CC2 | -2.298%
CCOc1ccc(S(=O)(=O)Nc2cnc(OC)nc2OC)cc1 | -50.06%
CC(C)Nc1nc2c(s1)C(=O)CN(C)C2 | 130.6%

Structure (SMILES) | Percent Effect
CC(C)Cn1[nH]cc/c1=N\C(=O)CN1CCOC(Cn2cccn2)C1 (centres undefined) | 19.87%
Cc1nncn1CCNC(=O)C(C)(C)c1cccc(F)c1 | -15.91%
CCc1ccccc1OCCN1CC[C@@]2(O)CCNC[C@H]2C1 | 3.949%
c1cc(CCN2CCC(NCc3ccsc3)CC2)ccn1 | -8.408%
COc1cc2nc3n(c(=O)c2cc1OC)CCN(C)CC3 | -3.498%
COCCN(C(=O)c1ccsc1)c1ccc(C#N)cc1 | -12.97%
Nc1nccnc1CC1CCCN(Cc2ccnc3ccccc23)C1 (centres undefined) | 254.5%
Cc1ccccc1CN1CCN(CC(=O)Nc2cccnc2)CC1 | 7.585%
Cc1nc(CN2CCCC2Cn2cncn2)nc2ccccc12 (centres undefined) | 12.85%
O=C(c1ccc(S(=O)(=O)NCC(F)F)cc1)N1CC[C@H]2CNC[C@H]21 | -11.61%
OCCNc1cc(N2CCN(Cc3ccccc3)C(CCO)C2)ncn1 (centres undefined) | 0.1628%
COCCOCC(=O)Nc1cc(C)ccc1F | 111.1%
CN1CCC2(CC1)CN(CC1CC1)CC21CCNC1=O.O=C(O)C(F)(F)F.O=C(O)C(F)(F)F (centres undefined) | -40.68%
CCC(C)NC(=O)c1ccc(NC(=O)CCc2ccncc2)c(C)c1 (centres undefined) | -8.958%
Cc1ccc(-c2nc3c([nH]2)CCNC3C(=O)O)c2cccnc12 (centres undefined) | -6.719%
COC[C@@]12CCC[C@@H]1CN(C(=O)COC1CCCC1)C2 | 116%
CCCOc1ccccc1CCCNc1ncnc2oc(C)nc12 | -6.613%
CCCc1n[nH]cc1C(=O)N1CCCC(c2nccn2CC2CC2)C1 (centres undefined) | 2.109%
CCOC(=O)c1ccc(CNC(=O)c2ccon2)o1 | 45.33%
CC(C)C(C(=O)O)c1cccc(Cl)c1 (centres undefined) | -23.59%
CCc1nc(CN2CCCC(NCc3nc(C)c(C)o3)C2)no1 (centres undefined) | 135.7%
CCOc1nnc(CN2CCOC(CNc3cccnn3)C2)s1 (centres undefined) | -8.583%
C/C=C(/C)C(=O)NS(=O)(=O)c1ccc(C(F)(F)F)cc1 | -1.888%
COCCN1CCCC2(CCN(C(=O)c3cnc(O)cn3)C2)C1=O (centres undefined) | -81.96%
CCC(C)(NCC(=O)NC(=O)NC)c1nc(C)cs1 (centres undefined) | -8.328%
CN(Cc1cccc(F)c1)C(=O)CS(=O)(=O)Cc1c(Cl)cccc1Cl | -4.804%
